The source of these data is PubChem BioAssay.

One test has as its target Albumin (Bos taurus) (UniProt P02769). Description: compounds binding labelled BSA control protein – biochemical, small-molecule microarray, Alexa647 label, 635/667 nm fluorescence, artefact control for SMM control protein annotation, profiling panel (AID 1118).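 Also: score merges 667 nm emission intensity and signal-to-noise per printed compound spot.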 To be noted: BSA-A647 binding, fluorescence 635 nm, higher = more signal.
Test [1] is described as follows: probe aXIP binding to arrayed compounds – biochemical, NeuroSMM set, 635/667 nm fluorescence, primary screen (AID 1119).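 Also: probe is the protein aXip251-270 applied at 1 µg/mL to compound-printed slides; binding of probe to printed compounds measured as 667 nm fluorescence plus signal to noise.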 To be noted: small-molecule microarray, higher = more signal, called active from +8 up or from −8 down.
A short description of test [2]: probe aNOTCH3 binding on compound microarray – biochemical, small-molecule microarray, 635/667 nm fluorescence, primary screen (AID 1120).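 Also: probe is a biotin-tagged antibody raised against NOTCH3 rather than NOTCH3 protein; score merges spot fluorescence near 667 nm with spot signal to noise.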 To be noted: higher = more signal.
Test [3] can be described thus: probe aNOTCH2 binding on compound microarray – biochemical, small-molecule microarray, 635/667 nm fluorescence, primary screen (AID 1121).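 Also: score merges feature fluorescence read at 667 nm with its signal to noise.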 To be noted: higher = more signal.
The target in test [4] is Carbonic anhydrase 2 (Homo sapiens) (UniProt P00918). Description: compounds binding carbonic anhydrase 2 – biochemical, small-molecule microarray, Alexa647-labelled CAII, profiling panel (AID 1122). To be noted: CAII-A647 binding fluorescence, higher = more signal.
Test [5] can be described thus: COS7 lysate on small-molecule microarray, probe aHis, 635 nm (AID 1123).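 Also: z-score combines 667nm fluorescence intensity with signal-to-noise per printed compound spot.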 To be noted: COS7 cell lysate, fluorescence, higher = more signal.
Test [6] in a line: probe aLAP1 signal on lysate-treated microarray – cell lysate, small-molecule microarray, COS7 lysate, primary screen (AID 1124).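 Also: lysate comes from COS7 cells expressing LAP1 and is applied at 0.3 µg/mL; score merges spot fluorescence near 667 nm with signal-to-noise over triplicate slides.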 Conditions: probe aLAP1, fluorescence, higher = more signal.
The test system of another test is Sam68 (KHDRBS1). Description: compounds binding KHDRBS1 protein – biochemical, small-molecule microarray, 635 nm fluorescence, primary screen (AID 1125).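 Also: score merges 667 nm channel intensity with signal to noise over triplicate slides.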 To be noted: higher = more signal.
Test [7] has as its system Chordin-like protein 2 (CHRDL2). Put plainly: compounds binding chordin-like 2 – biochemical, small-molecule microarray, 635 nm fluorescence, primary screen (AID 1126).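 Also: printed compound slides probed with Chrdl2 protein at 4 µg/mL for 1 h at 4 C; score merges 667 nm emission intensity with signal to noise over three replicate slides.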 Conditions: fluorescence 635 nm, higher = more signal.
Test [8] addresses Concanavalin-A (Canavalia ensiformis) (UniProt P02866). Description: compounds binding concanavalin A lectin – biochemical, small-molecule microarray, Alexa647 label, 635 nm, artefact control for SMM control protein annotation, primary screen (AID 1127).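 Also: z combines 667 nm emission intensity with signal-to-noise across three replicate slides.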 Conditions: ConA-A647 binding fluorescence, higher = more signal.
Test [9] is described as follows: compounds binding Alexa647 anti-His antibody – biochemical, small-molecule microarray, 635 nm fluorescence, artefact control for SMM control protein annotation, primary screen (AID 1128).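 Also: score merges feature fluorescence with signal-to-noise for each printed compound spot.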 To be noted: higher = more signal.
Test [10] has as its system Human papillomavirus type 1a E7 protein (residues 1-88). Description: HPV1a E7 small-molecule binders, primary screen, biochemical, small-molecule microarray, residues 1-88, 635 nm (AID 1129). To be noted: small-molecule microarray binding, fluorescence 635 nm; higher = more signal.
The target in test [11] is Focal adhesion kinase 1 (Homo sapiens) (UniProt Q05397). Description: PTK2 protein binding on printed compound slides – biochemical, small-molecule microarray, 635/667 nm fluorescence, BSA, DTT, primary screen (AID 1130).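 Also: composite of spot emission at 667 nm and signal to noise over triplicate slides.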 Conditions: 635 nm fluorescence, higher = more signal.
Test [12] concerns Fibrinogen (Alexa647-labelled). Put plainly: Alexa647-fibrinogen binding to printed small molecules – biochemical, small-molecule microarray, 635/667 nm fluorescence, artefact control for SMM control-protein annotation, profiling panel (AID 1131).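 Also: z-score merges 667 nm fluorescence with per-spot signal-to-noise over triplicate slides.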 Conditions: fibrinogen-A647 binding fluorescence, higher = more signal.
Test [13] has as its target Follistatin (Homo sapiens) (UniProt P19883). Put plainly: FST protein binding to printed compounds – biochemical, small-molecule microarray, 635/667 nm fluorescence, primary screen (AID 1132). Conditions: 635 nm fluorescence, higher = more signal.
The target in test [14] is Fibroblast growth factor 2 (Homo sapiens) (UniProt P09038). Put plainly: basic fibroblast growth factor binding to printed compounds – biochemical, small-molecule microarray, 635/667 nm fluorescence, primary screen (AID 1133). Conditions: FGF2, fluorescence 635/667, higher = more signal.
Test [15] is described as follows: JC-1 mitochondrial potential readout, lung cancer cells – cell-based, A549, JC-1 fluorescence, basal, 24 h, 100 nL, profiling panel (AID 1138).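 Also: A549 lung adenocarcinoma cells under basal conditions with no added stimulus; test concentration not given here.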 To be noted: higher = more signal.
For another test, the system named is Lefty1. Description: Lefty1 protein binding to printed compounds – biochemical, small-molecule microarray, 635/667 nm fluorescence, primary screen (AID 1139). Conditions: fluorescence 635/667, higher = more signal.
Test [16] has as its system wheat germ agglutinin (Triticum aestivum), Alexa647-labelled. Description: Alexa647-WGA lectin binding to printed small molecules – biochemical, small-molecule microarray, 635/667 nm fluorescence, artefact control for SMM control-protein annotation, profiling panel (AID 1140).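 Also: score merges 667 nm feature emission with signal to noise over triplicate slides.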 To be noted: WGA-A647 binding, 635 nm fluorescence, higher = more signal.
In test [17] the target is Luciferin 4-monooxygenase (Photinus pyralis) (UniProt P08659). Description: inhibition of purified Photinus pyralis luciferase – biochemical, luminescence, purified enzyme, 2006 set, primary screen (AID 1141).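 Also: cell-free assay with purified firefly luciferase at 100 ng per well in PBS; test concentration not given here.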 Conditions: purified firefly luciferase, SteadyGlo luminescence, 30 min; higher = more signal, called active from +8 up or from −8 down.

Calls of active or inactive are those of the source.

Albumin (Bos taurus), sequence (P02769 whole entry, looked up): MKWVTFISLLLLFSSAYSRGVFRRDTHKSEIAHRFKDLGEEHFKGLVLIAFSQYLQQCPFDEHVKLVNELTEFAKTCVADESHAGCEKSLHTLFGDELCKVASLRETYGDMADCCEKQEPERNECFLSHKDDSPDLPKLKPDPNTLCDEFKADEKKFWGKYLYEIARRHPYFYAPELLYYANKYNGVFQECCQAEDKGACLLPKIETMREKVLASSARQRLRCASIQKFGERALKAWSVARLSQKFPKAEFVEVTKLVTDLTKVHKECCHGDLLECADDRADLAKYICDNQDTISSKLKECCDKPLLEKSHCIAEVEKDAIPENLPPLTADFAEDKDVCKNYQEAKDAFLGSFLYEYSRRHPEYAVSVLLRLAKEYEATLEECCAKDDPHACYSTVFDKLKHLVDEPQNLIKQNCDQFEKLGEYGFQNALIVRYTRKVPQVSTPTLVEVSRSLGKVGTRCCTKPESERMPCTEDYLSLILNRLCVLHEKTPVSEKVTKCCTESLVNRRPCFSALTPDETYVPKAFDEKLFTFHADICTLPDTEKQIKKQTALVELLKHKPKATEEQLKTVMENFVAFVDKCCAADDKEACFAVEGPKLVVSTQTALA
Focal adhesion kinase 1 (Homo sapiens), sequence (Q05397 whole entry, looked up): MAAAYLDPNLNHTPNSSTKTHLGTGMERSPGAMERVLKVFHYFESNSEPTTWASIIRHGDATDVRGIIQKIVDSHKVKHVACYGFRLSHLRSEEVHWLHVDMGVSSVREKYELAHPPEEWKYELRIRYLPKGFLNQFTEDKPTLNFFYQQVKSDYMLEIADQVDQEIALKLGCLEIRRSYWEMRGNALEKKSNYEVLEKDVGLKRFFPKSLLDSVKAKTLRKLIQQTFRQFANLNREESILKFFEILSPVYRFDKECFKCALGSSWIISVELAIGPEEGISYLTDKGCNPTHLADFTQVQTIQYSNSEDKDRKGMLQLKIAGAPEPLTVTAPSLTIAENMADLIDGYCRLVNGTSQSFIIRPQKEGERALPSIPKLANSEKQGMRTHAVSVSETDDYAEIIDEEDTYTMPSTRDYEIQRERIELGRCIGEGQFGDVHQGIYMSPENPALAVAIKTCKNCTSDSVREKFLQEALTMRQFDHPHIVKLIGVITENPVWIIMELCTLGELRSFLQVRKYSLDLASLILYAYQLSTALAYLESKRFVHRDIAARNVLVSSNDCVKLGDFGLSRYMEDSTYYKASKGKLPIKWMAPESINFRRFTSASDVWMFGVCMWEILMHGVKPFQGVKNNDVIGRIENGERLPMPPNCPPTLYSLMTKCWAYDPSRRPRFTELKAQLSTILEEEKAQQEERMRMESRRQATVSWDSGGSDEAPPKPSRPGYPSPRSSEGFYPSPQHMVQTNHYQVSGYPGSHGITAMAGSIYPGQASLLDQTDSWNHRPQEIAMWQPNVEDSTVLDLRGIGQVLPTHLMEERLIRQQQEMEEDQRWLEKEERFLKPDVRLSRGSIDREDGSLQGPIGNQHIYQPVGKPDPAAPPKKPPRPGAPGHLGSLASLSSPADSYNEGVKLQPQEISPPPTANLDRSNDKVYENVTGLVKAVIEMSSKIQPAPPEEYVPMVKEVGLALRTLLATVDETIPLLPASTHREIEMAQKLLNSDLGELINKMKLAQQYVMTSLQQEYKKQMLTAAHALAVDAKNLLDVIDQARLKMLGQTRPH
Concanavalin-A (Canavalia ensiformis), sequence (P02866 whole entry, looked up): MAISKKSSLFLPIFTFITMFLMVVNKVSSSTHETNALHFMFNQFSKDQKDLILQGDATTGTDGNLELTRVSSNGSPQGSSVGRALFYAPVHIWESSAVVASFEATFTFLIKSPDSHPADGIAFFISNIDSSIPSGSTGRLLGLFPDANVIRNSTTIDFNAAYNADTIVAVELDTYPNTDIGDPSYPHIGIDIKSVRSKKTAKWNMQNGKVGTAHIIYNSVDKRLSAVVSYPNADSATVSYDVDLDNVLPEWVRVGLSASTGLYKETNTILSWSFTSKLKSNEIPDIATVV
Luciferin 4-monooxygenase (Photinus pyralis), sequence (P08659 whole entry, looked up): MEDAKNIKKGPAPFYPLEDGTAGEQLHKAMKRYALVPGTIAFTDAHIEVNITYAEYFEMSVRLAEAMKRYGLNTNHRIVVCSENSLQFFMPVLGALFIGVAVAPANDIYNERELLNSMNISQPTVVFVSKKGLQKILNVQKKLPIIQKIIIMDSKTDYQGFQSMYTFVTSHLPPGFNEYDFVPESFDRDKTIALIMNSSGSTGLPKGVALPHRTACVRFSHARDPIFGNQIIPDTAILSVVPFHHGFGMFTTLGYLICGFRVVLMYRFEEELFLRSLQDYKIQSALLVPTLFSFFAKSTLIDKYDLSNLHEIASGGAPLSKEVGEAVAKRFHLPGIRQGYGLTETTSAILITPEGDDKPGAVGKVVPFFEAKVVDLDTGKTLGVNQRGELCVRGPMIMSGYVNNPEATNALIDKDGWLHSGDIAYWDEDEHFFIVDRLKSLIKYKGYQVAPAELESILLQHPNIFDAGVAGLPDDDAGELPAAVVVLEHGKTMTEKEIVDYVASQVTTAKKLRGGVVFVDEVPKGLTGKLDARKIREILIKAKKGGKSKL
Fibroblast growth factor 2 (Homo sapiens), sequence (P09038 whole entry, looked up): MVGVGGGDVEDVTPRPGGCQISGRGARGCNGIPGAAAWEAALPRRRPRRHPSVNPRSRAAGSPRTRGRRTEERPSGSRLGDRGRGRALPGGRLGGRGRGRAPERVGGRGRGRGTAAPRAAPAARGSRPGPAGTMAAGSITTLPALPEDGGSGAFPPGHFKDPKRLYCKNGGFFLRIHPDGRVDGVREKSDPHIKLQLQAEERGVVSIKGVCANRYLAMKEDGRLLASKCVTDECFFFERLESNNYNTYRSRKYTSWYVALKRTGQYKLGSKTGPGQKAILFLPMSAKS
Follistatin (Homo sapiens), sequence (P19883 whole entry, looked up): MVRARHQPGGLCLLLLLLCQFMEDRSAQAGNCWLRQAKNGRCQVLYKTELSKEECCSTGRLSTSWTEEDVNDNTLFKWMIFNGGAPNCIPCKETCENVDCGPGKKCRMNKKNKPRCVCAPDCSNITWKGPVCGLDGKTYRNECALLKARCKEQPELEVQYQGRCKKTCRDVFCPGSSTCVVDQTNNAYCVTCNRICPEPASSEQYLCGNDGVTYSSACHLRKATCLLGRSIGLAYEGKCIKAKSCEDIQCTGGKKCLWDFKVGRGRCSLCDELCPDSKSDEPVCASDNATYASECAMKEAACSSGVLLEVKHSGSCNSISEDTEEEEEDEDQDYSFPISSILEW

With `CN(C)C(=O)C1N=C(c2ccc(OCCCO)cc2)N(c2ccccc2)O1` (stereo not given), the composite z-score in the test with Albumin (Bos taurus) turned out to be 0.0877; in test [2], 0.147; in test [3], 0.0674; in [4], 0.846; in [5] it was 1.15; in test [6], 0.502. In addition, the composite z-score in the test with Sam68 (KHDRBS1) was 1.32; in test [7] it was 0.267; in test [8], 0.988; in test [9], 1.33; in test [10], 1.13; in test [11], 0.268. Further, the composite z-score in test [12] is 0.598; in test [13], 1.35; in [14] it was 1.8; with Lefty1, 1.29; in test [16], 0.586. Moreover, the composite Z-score in test [1] was 0.794 (inactive). In addition, the z-score in test [15] is 0.936; in test [17], -14.9 (active).
On to `COC(=O)[C@@]1(Cc2ccc(OC)cc2)[C@H]2c3cc(C(=O)N(C)C)n(C[C@H](O)CO)c3C[C@H]2CN1C(=O)c1ccccc1`, for which the composite z-score in the test with Albumin (Bos taurus) was 0.956; in [2] it was 0.301; in test [3], 0.462; in test [4], 0.782; in [5] it was 2.24; in test [6] it was 0.828. For the same compound, the composite z-score in the test on Sam68 (KHDRBS1) was 0.833; in [7], -1.29; in test [8], 0.863; in [9] it was 0.396; in test [10], 1.2; in [11], 1.17. Besides, the composite z-score in test [12] is 0.904; in test [13], 0.291; in test [14] it was -1.16; in the test with Lefty1, -0.908; in [16], 1.34. In addition, the composite Z-score in test [1] was -0.312 (inactive). Also, the figures for the z-score in test [15] and in test [17] were 0.193 and 0.543 (inactive), respectively.
In the case of `CCOC(=O)c1ccc(NC(=O)O[C@H]2[C@H](OC(=O)Nc3ccc4c(c3)OCO4)[C@H](OC(=O)Nc3ccc4c(c3)OCO4)[C@@H](OC)O[C@@H]2CO)cc1`, the composite z-score with Albumin (Bos taurus) was determined as 0.0541; in test [2], 0.411; in [3], 0.077; in test [4] it was 0.49; in [5], 1.52; in [6], 0.551. For the same compound, the composite z-score in the test on Sam68 (KHDRBS1) was found to be 1.3; in test [7] it was 0.393; in test [8], 1.18; in test [9] it was 1.73; in test [10] it was 1.26; in test [11], 0.812. Also, the composite z-score in test [12] was 1.01; in test [13], 1.38; in [14], 1.42; with Lefty1, 1.24; in test [16] it was 0.743. Moreover, the composite Z-score in test [1] was 1.52 (inactive). Also, the z-score was -0.551 in test [15] and -9.03 (active) in test [17].
On to `O=C(NCC(F)(F)F)[C@@H]1c2ccccc2C(=O)N(Cc2cc(F)cc(C(F)(F)F)c2)[C@H]1c1ccc(CO)cc1`, for which the composite z-score with Albumin (Bos taurus) is -0.463; in test [2], -0.355; in test [3], -0.0644; in [4], 0.295; in test [5], 0.837; in [6], -0.0879. Also, the composite z-score is -0.639 in the test on Sam68 (KHDRBS1); -1.11 in test [7]; -0.236 in test [8]; 0.44 in [9]; -0.178 in [10]; -0.385 in test [11]. In addition, the composite z-score in test [12] was -0.78; in test [13], -0.682; in test [14], -0.843; with Lefty1 it was -1.24; in test [16] it was -0.948. The composite Z-score in test [1] was 0.57 (inactive). For the same compound, the values for the z-score in [15] and in test [17] were -1.37 and 1.08 (inactive), respectively.
Turning to `CC(C)[Si](C#C[Si](C(C)C)(C(C)C)C(C)C)(O[C@H](C)c1cn([C@H](CO)Cc2ccccc2)nn1)C(C)C`, the composite z-score in the test with Albumin (Bos taurus) was 0.544; in [2] it was -0.0699; in test [3], -0.145; in [4], 0.0728; in test [5], 0.713; in test [6] it was -0.268. Besides, the composite z-score was found to be 0.193 with Sam68 (KHDRBS1); 0.498 in [7]; 1.03 in test [8]; 0.0517 in test [9]; 0.209 in test [10]; 0.21 in test [11]. Moreover, the composite z-score was 0.259 in [12]; -0.093 in [13]; 0.288 in test [14]; 0.412 in the test with Lefty1; 0.141 in test [16]. Moreover, the composite Z-score in test [1] was -0.397 (inactive). Besides, the z-score in test [15] was 0.476; in [17] it was -1.03 (inactive).
